# Test results taken from PubChem BioAssay (EPA / NIEHS).
# Records with an inconclusive call do not appear. Active and inactive are the calls of the source. The calls were made as follows, unless noted: active = hit-call score of the fitted dose curve at least 0.9, where 1 is the maximum; inconclusive = response in the unintended direction; inactive = score below 0.9.
# Legend:
# [1] = VALA_TUBHUV_Antagonist_TubuleLength: VALA Sciences human Umbilical Vein Endothelial Tubule Formation (TUBHUV) Antagonism Assay (AID 2284325)
# Procedure, shortened: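 Tubule length was imaged via CD31 immunofluorescence after a further 3-day compound exposure in 10 ng/ml VEGF, following 3-day pre-culture of HUVEC with HDF at 1:3. Vehicle 0.1% DMSO; suramin (100 uM) inhibition control.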
# [2] = IUF_NPC1_cytotoxicity_72hr: Cytotoxicity Assessment at 72 hours in the Leibniz Research Institute for Environmental Medicine (IUF) Neural Progenitor Cell Proliferation Assay (NPC1) (AID 2284332);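 also: rising LDH signal means more cytotoxicity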
# Procedure, shortened: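 Membrane-integrity loss is scored from LDH released into the medium, detected as resorufin fluorescence, with activity fitted upward relative to baseline. Test material stays on human fetal-derived progenitor spheres for 72 h.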
# [3] = VALA_MIGHUV1_ScratchOnly_WoundArea: VALA Sciences human Umbilical Vein Endothelial Cell Migration (MIGHUV) Assay, Area of Scratch Wound Inhibited Recovery (AID 2284336)
# Procedure, shortened: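 Wound area remaining after 24 h recovery imaged by Hoechst nuclear fluorescence in scratched HUVEC cultures, chemicals added within 30 min of scratching across a 6-point series. Gain of signal fitted against 0.1% DMSO; cytochalasin D positive control.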
# [4] = VALA_TUBIPS_Agonist_CellCount: Viability Assessment in the VALA Sciences human iPS-derived Endothelial Tubule Formation (TUBIPS) Agonism Assay (AID 2284338)
# [5] = CCTE_Mundy_HCI_iCellGluta_NOG_NeuronCount: CCTE's Neurite Outgrowth Assay in iCellGluta cells for Neuron Count, Mundy Lab (AID 2284340);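 also: cells fixed about 48 h after compound addition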
# Procedure, shortened: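 Neuron count read by automated high-content imaging of Hoechst 33342 and betaIII-tubulin/Alexa Fluor-488 labelling in human iPSC glutamatergic neurons. Activity fitted relative to DMSO.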
# [6] = CCTE_Mundy_HCI_iCellGluta_NOG_NeuriteCount: CCTE's Neurite Outgrowth Assay in iCellGluta cells for Neurite Count, Mundy Lab (AID 2284342);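 also: chemical exposure about 48 hours starting 2 hours after plating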
# SERPINA7 (gene 6906) = assay: CCTE_GLTED_hTBG: CCTE's human Thyroxine-binding Globulin (TBG) Inhibition Assay, Great Lakes Toxicology and Ecology Division (GLTED) Lab (AID 2284343);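 also: active chemicals lower fluorescence versus DMSO baseline by displacing probe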
# Procedure, shortened: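 Human thyroxine-binding globulin was exposed to each chemical for 2 hours, during which the ANSA probe could be displaced. Fluorescence was then measured at 380/475 nm, and loss of signal was analysed relative to DMSO.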
# TTR (gene 7276) = assay: CCTE_GLTED_hTTR_0.125uM: CCTE's human Transthyretin (hTTR) Inhibition Assay, with 0.125uM TTR, Great Lakes Toxicology and Ecology Division (GLTED) Lab (AID 2284431; active = hit-call score of the fitted dose curve at least 0.9, where 1 is the maximum; inactive = score below 0.9;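 also: hits lower the fluorescence signal relative to DMSO baseline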)
# Procedure, shortened: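 Fluorescence (380 ex, 475 em) reported the ANSA probe remaining bound to 0.125uM human transthyretin. Chemicals were incubated with the protein for 2 hours; activity was scored as loss of signal against DMSO negative control.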
# [7] = CCTE_Deisenroth_5AR_NBTE_donor: CCTE's 5alpha-reductase NanoBRET Target Engagement Assay […], Deisenroth Lab (AID 2284319; active = hit-call score of the fitted dose curve at least 0.9, where 1 is the maximum; inactive = score below 0.9); settings: actives raise or lower the signal
# Procedure, shortened: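 Donor NanoLuc luminescence at 460-20 nm is the read-out, serving artifact detection. Transiently expressed SRD5A2-NanoLuc in HEK293T; 5 h total chemical exposure, testosterone tracer added for the final 2 h; fitting bidirectional relative to DMSO baseline.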
# [8] = CCTE_Deisenroth_5AR_NBTE_acceptor: CCTE's 5alpha-reductase NanoBRET Target Engagement Assay - Autofluorescence Screen, Deisenroth Lab (AID 2284321; active = hit-call score of the fitted dose curve at least 0.9, where 1 is the maximum; inactive = score below 0.9;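 also: compound fluorescence in the acceptor channel under 460 nm excitation flags autofluorescence artifacts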); settings: actives raise or lower the signal
# Procedure, shortened: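 Acceptor fluorescence intensity was read as an artifact-detection endpoint. Test chemicals at an assumed nominal 100 uM were excited at 460 nm across three independent runs. Activity was fitted bidirectionally against DMSO.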
# SRD5A2 (gene 6716) = assay: CCTE_Deisenroth_5AR_NBTE_ratio: CCTE's 5alpha-reductase NanoBRET Target Engagement Assay - Ratio, Deisenroth Lab (AID 2284322; active = hit-call score of the fitted dose curve at least 0.9, where 1 is the maximum; inactive = score below 0.9); settings: actives raise or lower the signal
# Procedure, shortened: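 HEK293T cells transiently expressing an SRD5A2-NanoLuc fusion (20 h post-transfection) were exposed to test chemical (10 nM - 29.9 uM, 8 points) for 3 h, then testosterone tracer for a further 2 h. Acceptor/donor BRET ratio was fitted bidirectionally against DMSO baseline.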
# [9] = VALA_MIGHUV1_ScratchOnly_CellCount: Viability Assessment in the VALA Sciences human Umbilical Vein Endothelial Cell Migration (MIGHUV) Assay, Scratch Wound Inhibited Recovery (AID 2284327)
# Procedure, shortened: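 Hoechst-stained nuclei in the scratch wound were counted by high-content imaging after a 24 h recovery period. Scratched HUVEC monolayers received 6-point concentration series, triplicate, in 0.1% DMSO, fit against DMSO.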
# [10] = VALA_TUBIPS_Antagonist_CellCount: Viability Assessment in the VALA Sciences human iPS-derived Endothelial Tubule Formation (TUBIPS) Antagonism Assay (AID 2284335)
# [11] = VALA_TUBHUV_Agonist_TubuleLength: VALA Sciences human Umbilical Vein Endothelial Tubule Formation (TUBHUV) Agonism Assay (AID 2284337)
# Procedure, shortened: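 Tubule length quantified by CD31 immunofluorescence imaging after fixation. HUVEC-HDF co-cultures (1:3) pre-grown 3 days with 10 ng/ml VEGF, then dosed 3 days in VEGF medium; 0.1 % DMSO vehicle baseline.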
# [12] = CCTE_Deisenroth_H295R-HTRF_384WELL_ESTRADIOL: CCTE's H295R-HTRF Assay Evaluation of Estradiol Concentration, Deisenroth Lab (AID 2284361; active = hit-call score of the fitted dose curve at least 0.9, where 1 is the maximum; inactive = score below 0.9); settings: actives raise or lower the signal
# Procedure, shortened: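 Estradiol secreted into medium by H295R adrenocortical cells, quantified by HTRF after 48 h dosing over a nine-point 0.001 - 100 uM final range; gain or loss versus DMSO. Parallel ATP-luminescence viability readout; n=5 experiments.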
# [13] = CCTE_Deisenroth_H295R-HTRF_384WELL_TESTOSTERONE: CCTE's H295R-HTRF Assay Evaluation of Testosterone Concentration, Deisenroth Lab (AID 2284373; active = hit-call score of the fitted dose curve at least 0.9, where 1 is the maximum; inactive = score below 0.9); settings: actives raise or lower the signal
# Procedure, shortened: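 Testosterone secreted into medium was quantified by direct HTRF immunoassay after a 48 h treatment of H295R adrenocortical cells (nine concentrations, 0.001–100 uM final). Gain or loss fitted relative to DMSO; CellTiter-Glo viability read on same plates.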
# [14] = CCTE_Deisenroth_H295R-HTRF_384WELL_CTOX: Cytotoxicity Assessment in CCTE's H295R-HTRF Assay, Deisenroth Lab (AID 2284380)
# Procedure, shortened: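 Luminescent ATP viability readout (CellTiter-Glo 2.0), multiplexed on plates used for hormone sampling, after 48 h chemical exposure. Human H295R cells; final concentrations 0.001–100 uM in nine steps, technical triplicates, five experiments; DMSO baseline.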
compound,measurement,setting,value
O=[N+]([O-])c1cc(C(F)(F)F)c(Cl)c([N+](=O)[O-])c1Nc1ncc(C(F)(F)F)cc1Cl,outcome,[1],inactive
same,AC50,[2],21.9 µM (active)
same,outcome,[3],inactive
same,outcome,[4],inactive
same,AC50,[5],3.14 µM (active)
same,AC50,[6],0.937 µM (active)
same,AC50,SERPINA7 (gene 6906),0.388 µM (active)
same,AC50,TTR (gene 7276),0.0665 µM (active)
CC(C)N(C(=O)SCC(Cl)=C(Cl)Cl)C(C)C,outcome,[7],inactive
same,outcome,[8],inactive
same,outcome,SRD5A2 (gene 6716),inactive
same,AC50,[5],22.4 µM (active)
same,AC50,[6],23.2 µM (active)
N#CSCSC#N,outcome,[7],inactive
same,outcome,[8],inactive
same,AC50,SRD5A2 (gene 6716),19.5 µM (active)
FC(F)C(F)(F)OCC(Cn1cncn1)c1ccc(Cl)cc1Cl (stereo not given),AC50,SERPINA7 (gene 6906),10.1 µM (active)
CN(C)[C@@H]1C(=O)C(C(N)=O)=C(O)[C@@]2(O)C(=O)C3=C(O)c4c(O)cccc4[C@@](C)(O)[C@H]3[C@H](O)[C@@H]12,outcome,[7],inactive
same,outcome,[8],inactive
same,outcome,SRD5A2 (gene 6716),inactive
same,outcome,[9],inactive
same,outcome,[2],inactive
same,outcome,[10],inactive
same,AC50,[3],90.1 µM (active)
same,AC50,[11],7.49 µM (active)
same,AC50,[4],9.92 µM (active)
same,AC50,[5],13.4 µM (active)
same,AC50,[6],19.9 µM (active)
CCCOCC(=Nc1ccc(Cl)cc1C(F)(F)F)n1ccnc1,AC50,[12],0.27 µM (active)
same,AC50,[13],0.414 µM (active)
same,outcome,[14],inactive
same,AC50,TTR (gene 7276),3.56 µM (active)
CN1COCN(Cc2cnc(Cl)s2)C1=N[N+](=O)[O-],outcome,[2],inactive
same,outcome,[6],inactive
C[N+]1(C)CCCCC1,outcome,[2],inactive
same,outcome,[5],inactive
same,outcome,[6],inactive
CC1(C(=O)Nc2ccc(O)c(Cl)c2Cl)CCCCC1,AC50,TTR (gene 7276),7.98 µM (active)
Cc1cc(C2CC2)nc(Nc2ccccc2)n1,AC50,TTR (gene 7276),14.8 µM (active)
S=C1NCCN1,outcome,[2],inactive
same,outcome,[3],inactive
same,outcome,[11],inactive
same,outcome,[4],inactive
same,outcome,[5],inactive
same,outcome,[6],inactive
